{"source": "PubChem BioAssay (NCI)", "note": "This is part of a sample that, as a whole, favours compounds with a hit. Of some 83,000 tested, about 20% had one in any assay.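 In brief: 96-well plates, 48 h treatment, single concentration, percent growth endpoint.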 Calls of active or inactive are those of the source. The calls were made as follows: active = growth percent below 10; inactive = the rest.", "data": [{"tested_on": "MDA-MB-468 breast", "test": "NCI-60 one-dose screen, 48 h (100 = growth as untreated, 0 = no growth, -100 = all killed)", "conditions": "10 µM unless noted", "values": [{"compound": "COc1ccc(-c2nc(-c3nc4ccc(OC)cc4[nH]3)cc3c2[nH]c2ccccc23)cc1", "growth": "59.6% (inactive)"}, {"compound": "CC(=O)c1ccc(C)cc1", "growth": "98.4% (inactive)"}, {"compound": "O=C(/C=C/c1ccccc1)N(C1CCCCC1)C1CCCCC1", "growth": "72.4% (inactive)"}, {"compound": "C#CC[C@@H]1C[C@]2(C)[C@H]3CC=C4[C@H]5[C@@H](C)[C@H](C)CC[C@]5(C(=O)NCCCCCCCCN)CC[C@@]4(C)[C@]3(C)CC[C@H]2C(C)(C)[C@H]1OC(C)=O", "growth": "62.4% (inactive)"}, {"compound": "Nc1nc2c3ccncc3cc(-c3cccc(Cl)c3)c2c2cnccc12", "growth": "36.6% (inactive)"}, {"compound": "CC(Br)c1nc2ccccc2cc1C(N)=O", "note": "(stereo not given)", "growth": "105% (inactive)"}, {"compound": "CCN(CC)c1ccc(C(=N)c2ccc(N(C)C)cc2)cc1", "growth": "5.37% (active)"}, {"compound": "CCSc1nc2scc(C)c2c(=O)[nH]1", "growth": "110% (inactive)"}, {"compound": "Nc1nc(C(=O)N/N=C/c2ccc(N3CCOCC3)cc2)nn1-c1ccc(S(N)(=O)=O)cc1", "growth": "105% (inactive)"}, {"compound": "N#Cc1c(-c2cccs2)cc(-c2cnccn2)nc1SCC(=O)Nc1ccc(Br)cc1", "growth": "81.1% (inactive)"}, {"compound": "Cc1cc(N2CCCC2)nc(N(CCNc2ccnc3cc(Cl)ccc23)Cc2ccco2)n1", "growth": "13.3% (inactive)"}, {"compound": "CCCCC1C(=O)N(c2ccccc2)N(c2ccccc2)C1=O", "growth": "99.5% (inactive)"}, {"compound": "C#C[C@H](O)/C=C/CCCCCCC#C[C@H](O)CC[C@@H](O)C#CCCCCCC/C=C/[C@@H](O)C#C", "growth": "97.6% (inactive)"}, {"compound": "Cc1ccc(S(=O)(=O)Oc2ccc([N+](=O)[O-])cc2[N+](=O)[O-])cc1", "growth": "107% (inactive)"}, {"compound": "O=C(/C=C/c1ccccc1)Nc1ncc(Cc2ccccc2Cl)s1", "growth": "8.79% (active)"}, {"compound": "Cc1cc(C(O)CN(C)C)cc2c1ccc1cc(C(C)C)ccc12", "note": "(stereo not given)", "growth": "-88.6% (active)"}, {"compound": "CCOC(=O)c1cc(C(=O)c2ccc(F)cc2F)n2ccccc12", "growth": "102% (inactive)"}, {"compound": "COc1cc(/C=N/Nc2nc(-c3ccc(F)cc3)c(C#N)c(N3CCOCC3)n2)ccc1O", "growth": "87.4% (inactive)"}, {"compound": "C=C1C(=O)O[C@H]2[C@H]1CC/C(COC(=O)NCc1ccc(OC)c(OC)c1)=C\\CC[C@@]1(C)O[C@@H]21", "growth": "24.3% (inactive)"}, {"compound": "Cc1ccc(-c2nc(C#N)c(S(=O)(=O)n3nc(C)cc3N)o2)cc1", "growth": "57.7% (inactive)"}, {"compound": "c1ccc2c(c1)[nH]c1c2cc[n+]2cc3c(cc12)CCCC3", "growth": "-14.5% (active)"}, {"compound": "Cc1nc2ccccc2c(/C=C/c2ccc(Cl)cc2)c1C(=O)/C=C/c1cccs1", "growth": "79.7% (inactive)"}, {"compound": "CC(C)/C=C/CC[C@](C)(O)[C@H]1CC[C@]2(C)[C@@H]1CC[C@@H]1[C@@]3(C)C/C(=C/c4cccc(C(F)(F)F)c4)C(=O)C(C)(C)[C@@H]3CC[C@]12C", "growth": "104% (inactive)"}, {"compound": "C=C1C(=O)O[C@H]2[C@H]1CC/C(C(=O)NCCCCCCCCNC(=O)/C1=C/CC[C@@]3(C)O[C@H]3[C@H]3OC(=O)C(=C)[C@@H]3CC1)=C\\CC[C@@]1(C)O[C@@H]21", "growth": "35.7% (inactive)"}, {"compound": "O=C(O)CCC(=O)Nc1nnc(-c2ccccc2)s1", "growth": "116% (inactive)"}, {"compound": "Cc1ccc2sc3c(NCCCNCCO)nc4ccccc4c3c(=O)c2c1", "growth": "42.5% (inactive)"}, {"compound": "CCC1CCCCN1C(=S)N/N=C(\\C)c1ccccn1", "note": "(stereo not given)", "growth": "-2.96% (active)"}, {"compound": "NN1CCOC(c2ccccc2)C1", "note": "(stereo not given)", "growth": "113% (inactive)"}, {"compound": "c1ccc2c(c1)Cc1ccccc1N2CCN1CCCCC1", "growth": "99.4% (inactive)"}, {"compound": "CCc1ccc(C(=Nc2ccc(N(C)C(=O)CN3CCN(C)CC3)cc2)c2c(O)[nH]c3ccc(C(=O)OC)cc23)cc1", "growth": "-75.6% (active)"}, {"compound": "CCCCN(CCCC)c1ccc(C(=NC(C)CCCN(CC)CC)c2ccc(N(C)C)cc2)cc1", "note": "(stereo not given)", "growth": "-85.8% (active)"}, {"compound": "CC(C)c1ccc(COCc2cc(CN3CCCC3)c(O)c3ncccc23)cc1", "growth": "-21.1% (active)"}, {"compound": "Cc1c(C(=O)NC(Cc2ccccc2)C(O)C(=O)NCc2ccc(F)cc2)[nH]c2ccccc2c1=O", "note": "(stereo not given)", "growth": "99.4% (inactive)"}, {"compound": "COc1cc(C2CC(c3ccc(C)cc3)=NN2C=O)ccc1Oc1nc2c(c(=O)n(C)c(=O)n2C)n1C", "note": "(stereo not given)", "growth": "73.8% (inactive)"}, {"compound": "OC(COc1ccccc1)CN1CCN(c2ccc(Cl)cc2)CC1", "note": "(stereo not given)", "growth": "104% (inactive)"}, {"compound": "CCCCN(CC)CCCCCCCCCCN1CCCc2cc(OC)ccc21", "growth": "40.8% (inactive)"}, {"compound": "Cn1ncc2c(Sc3ccc(Cl)cc3)ncnc21", "growth": "92.2% (inactive)"}, {"compound": "CCc1ccc(NC(=O)N[C@@H](Cc2cccc(F)c2)C(=O)N[C@@H]2C(=O)N3CCC[C@H]3C(=O)N3CCCC[C@H]3C(=O)N[C@@H](CO)C(=O)N3C[C@H](C)C[C@H]3C(=O)O[C@H]2C)c(F)c1", "growth": "-7.85% (active)"}, {"compound": "CN(C)CCCC1(c2ccc(F)cc2)OCc2cc(-c3ccc(C(F)(F)F)nc3)ccc21", "note": "(stereo not given)", "growth": "73.3% (inactive)"}, {"compound": "C[C@]12CCC(=O)C[C@H]1CC[C@@H]1[C@@H]2CC[C@@]2(C)[C@H]1CC[C@]2(O)C(=O)CO", "growth": "99.8% (inactive)"}]}]}
